PAD4 inh: human PAD4 inhibitors, primary screen, biochemical, fluorescence polarization, 1536-well format; recombinant PAD4, RCA probe fluorescence polarization; inhibition, % at 6.36 µM; 0.41% of 330,000 active;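 active means percent inhibition above a cutoff equal to the mean of all tested compounds plus 3 SD, cut at about 15% in these data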;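 further: 0% = PAD4 with RCA probe and DMSO and 100% = probe without PAD4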
Target sequence (Q9UM07 whole entry, looked up): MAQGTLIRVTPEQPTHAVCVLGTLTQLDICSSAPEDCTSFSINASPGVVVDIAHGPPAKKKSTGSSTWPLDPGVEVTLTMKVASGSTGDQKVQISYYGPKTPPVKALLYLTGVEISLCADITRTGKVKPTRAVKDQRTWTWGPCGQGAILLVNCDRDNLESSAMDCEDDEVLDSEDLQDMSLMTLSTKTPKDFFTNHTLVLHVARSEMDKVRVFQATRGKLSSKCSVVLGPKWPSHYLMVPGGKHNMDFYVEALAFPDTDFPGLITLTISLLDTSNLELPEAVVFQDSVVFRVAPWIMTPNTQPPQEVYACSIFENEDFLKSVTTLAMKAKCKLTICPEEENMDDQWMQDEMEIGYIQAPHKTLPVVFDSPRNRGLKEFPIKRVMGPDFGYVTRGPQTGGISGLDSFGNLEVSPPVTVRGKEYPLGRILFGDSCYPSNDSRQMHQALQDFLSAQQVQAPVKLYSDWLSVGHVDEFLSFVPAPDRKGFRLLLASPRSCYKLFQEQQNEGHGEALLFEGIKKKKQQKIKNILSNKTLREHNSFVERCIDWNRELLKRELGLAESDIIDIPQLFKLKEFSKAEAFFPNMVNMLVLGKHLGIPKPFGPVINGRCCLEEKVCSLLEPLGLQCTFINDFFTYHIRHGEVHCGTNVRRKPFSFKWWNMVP
PME-1 primary: PME-1 inhibitors via competitive probe labeling, primary screen, biochemical, fluorescence polarization, FP-Rh probe, HTS | inhibition, % at 5.9 µM | Protein phosphatase methylesterase 1 (Homo sapiens), Q9Y570 | recombinant PME-1 | 0.53% of 320,000 active;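 active means inhibition above the campaign mean of all compounds plus 3 SD, cut at about 26% in these data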;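 further: competitive labeling of PME-1 active site by serine hydrolase directed probe; 0% = PME-1 with DMSO and 100% = wells lacking PME-1 enzyme; inhibitors block probe labeling so polarization falls and inhibition rises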
LYPLA1 counter: LYPLA1 inhibitors, primary screen, counter-screen for PME1 inhibitor project, biochemical, fluorescence polarization, FP-Rh probe ABPP | inhibition, % at 5.9 µM | 0.16% of 320,000 active | recombinant LYPLA1;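 active means inhibition above the mean of all tested compounds plus 3 SD, set per campaign, cut at about 14% in these data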;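 further: inhibitors block serine hydrolase probe labeling of LYPLA1 so polarization falls; 0% = enzyme with DMSO and 100% = wells lacking LYPLA1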
LYPLA2 counter: LYPLA2 inhibitors, primary screen, counter-screen for PME1 inhibitor project, biochemical, fluorescence polarization, FP-Rh probe ABPP; Acyl-protein thioesterase 2 (Homo sapiens), O95372; recombinant LYPLA2; inhibition, % at 5.9 µM; 0.38% of 320,000 active;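 active means inhibition above the screen-wide mean plus 3 SD, limit set per campaign, cut at about 26% in these data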;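 further: 0% = LYPLA2 with DMSO and 100% = wells lacking LYPLA2 enzyme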
GSTO1 inh: inhibitors of recombinant GSTO1, primary screen, counter-screen for RBBP9 inhibitor project, biochemical, fluorescence polarization. Glutathione S-transferase omega-1 (Homo sapiens), P78417. activity-based probe fluorescence polarization. inhibition, % at 5.96 µM. 1.1% of 300,000 active;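 active means inhibition above the campaign mean inhibition plus 3 SD, cut at about 35% in these data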;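 further: 0% = GSTO1-1 with DMSO and 100% = wells lacking GSTO1-1 enzyme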
Fam108B inh: mouse Fam108B serine hydrolase inhibitors, primary screen, counter-screen for RBBP9 inhibitor project, biochemical, fluorescence polarization. recombinant Fam108B, FP-Rh probe fluorescence polarization. inhibition, % at 9.51 µM. 0.33% of 300,000 active. AID 1947, 2009;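 active means inhibition above the screen mean inhibition plus 3 SD, computed separately per campaign, cut at about 18% in these data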;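 further: inhibitors lower polarization as less probe binds the enzyme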
Fam108b confirm: mouse Fam108b serine hydrolase inhibitors, confirmation, counter-screen for RBBP9 inhibitor project, biochemical, fluorescence polarization, triplicate; shares compounds with Fam108B inh; recombinant Fam108b, FP-Rh probe fluorescence polarization; inhibition, % at 9.51 µM; 44% of 930 active; AID 1978, 2009;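 active means inhibition above a limit from the primary screen, the mean over all compounds plus 3 SD, cut at about 19% in these data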;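 further: 0% = median of active Fam108b wells and 100% = catalytically dead S170A mutant; inhibitors free the probe so polarization falls as inhibition rises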
Fam108b inh: inhibition of mouse Fam108b by HTS hits, late-stage follow-up, biochemical, gel-based ABPP, soluble recombinant form | shares compounds with Fam108B inh | fluorophosphonate probe | inhibition, % at 20 µM | 44% of 260 active | AID 588649, 2011; in the data active means inhibition above about 40%
Numbers without * were called inactive; / = not tested or not shown. Rows were chosen to be rich in hits. Some 1.8% of all compounds tested hit in one or more screens of this group.

SMILES | PAD4 inh | PME-1 primary | LYPLA1 counter | LYPLA2 counter | GSTO1 inh | Fam108B inh | Fam108b confirm | others
Cc1ccc(C)c(N(C(=O)c2ccco2)C(C(=O)NC2CCCC2)c2ccco2)c1 (stereo not given) | 0 | -6 | 3 | 2 | 7 | 1 | /
COc1cccc(C(=O)COc2cccc(NC(=O)c3cccc([N+](=O)[O-])c3)c2)c1 | -3 | 23 | -13 | -2 | -35 | 24* | 24*
COCCn1c(Cc2ccccc2)nnc1SCC(=O)N1CCCC1=O | -5 | 9 | -3 | -2 | / | / | /
CCc1c(C(=O)Nc2ccc(OC)c(Cl)c2)[nH]c(C)c1C(C)=O | -3 | -4 | -14 | -7 | -14 | 19* | 39* | Fam108b inh=0
O=c1c2ccccc2ncn1CCCSc1ccccc1 | -3 | 3 | -3 | 3 | 3 | -6 | /
Cc1c(NC(=S)NC(=O)c2cccc(Cl)c2)c(=O)n(-c2ccccc2)n1C | 2 | 8 | -4 | 3 | 3 | 1 | /
CC1CCN(c2ccc(/C=N/n3nnnc3N)cc2[N+](=O)[O-])CC1 | 0 | 1 | -1 | -2 | 1 | -1 | /
Cc1[nH]c2ccccc2c1/C=N/Nc1nc(Nc2ccc(F)cc2)nc(N2CCOCC2)n1 | -2 | 19 | -15 | -3 | -3 | 22* | 7
CNC(=O)COc1ncnc2sc(C)c(C)c12 | -3 | -2 | 5 | 0 | 8 | -1 | /
COc1ccc(C2NN=C(c3ccc(C)cc3)S2)cc1 (stereo not given) | 6 | -5 | -3 | -5 | 2 | -1 | /
CC(C)c1ccc(S(=O)(=O)/N=C2/C=C(Sc3ncn[nH]3)C(=O)c3ccccc32)cc1 | 38* | 42* | 3 | 36* | 85* | 58* | 36*
Cc1ccc(S(=O)(=O)CCN2CCC(n3cccc3)CC2)cc1 | 0 | -1 | -2 | -5 | 18 | -1 | /
O=C(N/N=C/c1ccc(O)cc1O)c1ccc(CN2C(=O)c3cccc4cccc2c34)cc1 | -8 | -36 | -38 | -51 | -48 | 38* | 28*
COc1ccc(N(C(=O)c2snc(C(N)=O)c2N)C(C(=O)NC2CCCCC2)c2ccc(C)o2)cc1 (stereo not given) | 6 | 1 | 2 | 0 | 4 | -3 | /
COC(=O)c1ccc(COc2ccc(/C=N/O)cc2)o1 | 0 | -4 | -3 | -3 | 6 | -2 | /
CCCc1nc(SCC(=O)Nc2nnc(SCC)s2)c2c(=O)n(C)c(=O)n(C)c2n1 | 2 | 2 | 2 | 10 | 8 | 3 | /
Oc1c(Br)cc(/C=N/Nc2ccc(Cl)nn2)cc1Br | -4 | 12 | 5 | 3 | 15 | 26* | -13
COc1ccc(OC)c(Nc2nc(-c3sc(N)nc3C)cs2)c1 | -11 | 13 | -2 | 3 | 11 | 21* | 17
CC1CC1C(=O)Nc1nc(-c2ccc(Cl)s2)cs1 (stereo not given) | -8 | 0 | -7 | -11 | 4 | 20* | -5
CC(=O)N1CCn2c3c(c4cc(C)ccc42)CCCC31 (stereo not given) | 2 | 10 | 5 | 8 | 10 | -3 | /
COc1cccc(/C=N/Nc2ccc([N+](=O)[O-])cn2)c1O | -4 | 75* | -3 | 0 | 24 | 51* | 5
CCOc1ccc(N2C(=O)CC(N)C2=O)cc1 (stereo not given) | -2 | 4 | -1 | 0 | -1 | 3 | /
O=S(=O)(NCCC1=CCCCC1)c1ccccc1Cl | -1 | 7 | -1 | -2 | / | / | /
CN1C(=O)/C(=C/c2ccc(C(=O)Nc3ccc(O)cc3C(=O)O)cc2)SC1=S | 5 | 35* | 0 | -3 | 17 | 19* | -12
O=C1NC(=Nc2cccc(O)c2)S/C1=C\c1cccc([N+](=O)[O-])c1 | 1 | 5 | 3 | 5 | 8 | 5 | /
SMILES | PAD4 inh | PME-1 primary | LYPLA1 counter | LYPLA2 counter | GSTO1 inh | Fam108B inh | Fam108b confirm | others
O=C(Nc1ccc(F)cc1)Nc1ccc(N2CCCC2)c(S(=O)(=O)Nc2ccccc2Cl)c1 | -11 | 26 | -25 | -2 | -38 | 25* | 37* | Fam108b inh=95*
CCn1cc(CCC(=O)O)c(C)n1 | 4 | 2 | 2 | -2 | 10 | 0 | /
S=C(NCc1ccccc1)NCc1cccc(CNC(=S)NCc2ccccc2)c1 | 2 | 35* | 2 | 0 | -20 | 36* | 25*
Cc1[nH]c(C)c(S(=O)(=O)Nc2cccc(Cl)c2C)c1C(=O)N1CCCC1 | 1 | -2 | 2 | 4 | 1 | -2 | /
Cc1cccc(N=Cc2nc(-c3ccccc3Br)oc2O)n1 | / | / | / | / | / | / | / | Fam108b inh=50*
Cc1ccc(S(=O)(=O)Nc2ccccc2C(=O)Nc2nc(-c3ccc(F)cc3)cs2)cc1 | -4 | 6 | -4 | -13 | -110 | 24* | 97* | Fam108b inh=65*
Cn1nc(C(=O)NC(C)(C)C)c2ccccc21 | -8 | -9 | -1 | -8 | -4 | -6 | /
COc1ccccc1NC(=O)Cn1ncc2c1-c1ccccc1OC2 | -6 | -9 | -3 | 5 | -2 | 2 | /
CCCSc1nnc(NC(=O)c2sc3nc(-c4cccs4)ccc3c2N)s1 | 5 | 42* | -8 | 7 | -26 | 22* | -107
COc1ccccc1N(CC(=O)N/N=C/c1ccc(C(=O)O)cc1)S(=O)(=O)c1ccc(C)cc1 | 1 | 0 | -5 | 3 | 7 | -1 | /
COc1ccccc1NC(=O)CCCCCN1C(=O)c2cccc([N+](=O)[O-])c2C1=O | 0 | 0 | -2 | -3 | -2 | 0 | /
CCCCn1c(=O)nc2n(-c3ccc(OC)cc3)c3ccccc3cc-2c1=O | -1 | -2 | 0 | -8 | -3 | 42* | 1
O=[N+]([O-])c1cc(Cl)cc(/C=N/NC(=S)Nc2ccc(S(=O)(=O)N3CCOCC3)cc2)c1O | -8 | 19 | 13 | 5 | 14 | 39* | 31*
O=C(NNC(=O)[C@H]1CC=CC[C@H]1C(=O)O)c1ccc(Cl)cc1Cl | 0 | 0 | 1 | 1 | 2 | -2 | /
COc1ccc(C(CNC(=O)c2cccc(S(=O)(=O)N3CCOCC3)c2)N2CCCC2)cc1 (stereo not given) | -1 | 0 | -1 | 2 | / | / | /
CCCCCC1CC(CC(=O)O)C(=O)O1 (stereo not given) | 4 | 0 | 0 | 1 | 6 | -1 | /

From PubChem
